Measurements reported in PubChem BioAssay (Tox21).
“And” between values parts separate entries of the source, which are not always exact repeats. Identical values can stand only once. Results filed as inconclusive are left out. The source made the active and inactive calls. Unless noted, calls come from the whole dose curve; as a rule, active = well fitted curve in the direction sought with a large enough effect in the repeat runs; inconclusive = weak or mixed curves; inactive = no such curve, though single readings can be large; an effect the other way counts as inactive or inconclusive.

What was measured:
[1] = qHTS assay to identify small molecule agonists of the hypoxia (HIF-1) signaling pathway - cell viability counter screen (AID 1224844; calls by dose curve; note: nearly all actives have a fitted effect of over 50% in size)
Method in brief: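 HRE-bla ME-180; 0.5% dFBS; cpd 17 h, 37C, 5% CO2; CellTiter-Glo lum., 30 min RT, post-FRET read, same wells.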

[2] = qHTS assay to identify small molecule agonists of H2AX (AID 1224845; active = well fitted activation curve with a large enough effect in the signal ratio in the repeat runs, not every such curve was filed as active; the % refers to the signal ratio)
Method in brief: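 Wild-type CHO-K1 cells plated overnight, then exposed 3 hr at 37C to compounds at 15 concentrations (0.76% DMSO). Lysed, then HTRF anti-pH2AX(S139)-cryptate/anti-H2AX-d2 detection after 24 hr at room temperature; emissions 665 and 620 nm.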

[3] = qHTS assay to identify small molecule agonists of the hypoxia (HIF-1) signaling pathway (AID 1224846; active = well fitted activation curve with a large enough effect in the signal ratio in the repeat runs, not every such curve was filed as active; the % refers to the signal ratio)
Method in brief: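 Reporter induction in HRE-bla ME-180 cells is taken as agonism: cells sit 5 hrs after plating, receive compounds or DMSO only, incubate 17 hrs at 37C under 5% CO2, and are loaded with CCF4-AM for beta-lactamase FRET measurement.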

[4] = qHTS assay to identify small molecule agonists of H2AX - cell viability counter screen (AID 1224847; calls by dose curve; note: top concentration of the series differs between compounds; nearly all actives have a fitted effect of over 30% in size)
Method in brief: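 After overnight plating of 1000 CHO-K1 cells per well, a 15-concentration compound series was applied for 3 hr at 37C. Luminescence from CellTiter-Glo, read following 30 min at room temperature, reflected cell viability.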

[5] = qHTS RealTime-Glo MT Cell Viability Assay in HepG2 cells - 24 hour (AID 1224867); note: nearly all actives have a fitted effect of over 50% in size
Method in brief: (§1)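 Viability was tracked continuously by NanoLuc luminescence from prosubstrate reduced by living HepG2 cells, at successive time points over 40 h of compound exposure. Cells with reagent were preincubated 5 h at 37 °C before compound addition.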

[6] = qHTS RealTime-Glo MT Cell Viability Assay in HEK293 cells - 32 hour (AID 1224868); note: top concentration of the series differs between compounds; nearly all actives have a fitted effect of over 50% in size
Method in brief: (§2)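 Viability tracked continuously by luminescence as live cells reduce a prosubstrate for NanoLuc; HEK293 cells preincubated 5 h, compound-treated at 37 C, and read at 0, 8, 16, 24, 32 and 40 h.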

[7] = A CellTox Green Cytotoxicity Assay to monitor cytotoxicity in HEK293 cells - 0 hour (AID 1224869); note: nearly all actives have a fitted effect of over 50% in size
Method in brief: (§3)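 Tox21 screen in HEK293: membrane-impermeant cyanine dye fluoresces on binding dead-cell DNA; compound pinned 5 h post-seeding, plates held at 37 C, signal read repeatedly through 40 h.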

[8] = qHTS RealTime-Glo MT Cell Viability Assay in HepG2 cells - 40 hour (AID 1224870); note: nearly all actives have a fitted effect of over 50% in size
Method in brief: (§4)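 HepG2 cells mixed with RealTime-Glo MT reagents (NanoLuc plus cell-permeant prosubstrate) were seeded at 600 cells/well, incubated 5 h at 37 C/5% CO2, then pinned with compounds in DMSO; nonlytic luminescence tracked viability during 40 h treatment.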

[9] = A CellTox Green Cytotoxicity Assay to monitor cytotoxicity in HEK293 cells - 40 hour (AID 1224871); note: nearly all actives have a fitted effect of over 45% in size
Method in brief: as §3

[10] = qHTS RealTime-Glo MT Cell Viability Assay in HEK293 cells - 16 hour (AID 1224872)
Method in brief: as §2

[11] = qHTS RealTime-Glo MT Cell Viability Assay in HepG2 cells - 8 hour (AID 1224873); note: nearly all actives have a fitted effect of over 55% in size
Method in brief: as §4

[12] = qHTS RealTime-Glo MT Cell Viability Assay in HEK293 cells - 40 hour (AID 1224874); conditions: RealTime-Glo luminescence; max response: active compounds read low; note: nearly all actives have a fitted effect of over 50% in size
Method in brief: (§5)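 HEK293 + NanoLuc + prosubstrate, 600 cells/well; 5 h, 37 C/5% CO2; compound 23 nL in DMSO by pintool; 37 C; luminescence read at 0, 8, 16, 24, 32 and 40 h time points.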

[13] = A CellTox Green Cytotoxicity Assay to monitor cytotoxicity in HEK293 cells - 24 hour (AID 1224875); note: nearly all actives have a fitted effect of over 45% in size
Method in brief: as §3

[14] = A CellTox Green Cytotoxicity Assay to monitor cytotoxicity in HepG2 cells - 16 hour (AID 1224876); note: nearly all actives have a fitted effect of over 45% in size
Method in brief: (§6)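 Measurements at 0, 8, 16, 24, 32 and 40 h of treatment captured CellTox Green fluorescence in HepG2 cells that had been co-plated with reagent and preincubated 5 h at 37 C/5% CO2.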

[15] = qHTS RealTime-Glo MT Cell Viability Assay in HepG2 cells - 32 hour (AID 1224877); note: nearly all actives have a fitted effect of over 55% in size
Method in brief: as §1

[16] = A CellTox Green Cytotoxicity Assay to monitor cytotoxicity in HepG2 cells - 24 hour (AID 1224878); note: nearly all actives have a fitted effect of over 45% in size
Method in brief: as §6

[17] = A CellTox Green Cytotoxicity Assay to monitor cytotoxicity in HepG2 cells - 40 hour (AID 1224879); note: nearly all actives have a fitted effect of over 40% in size
Method in brief: as §6

[18] = qHTS RealTime-Glo MT Cell Viability Assay in HEK293 cells - 0 hour (AID 1224880)
Method in brief: as §5

[19] = qHTS assay to identify small molecule antagonists of the estrogen related receptor (ERR) signaling pathway from Tox21 library (AID 1224848); note: nearly all actives have a fitted effect of over 50% in size
Method in brief: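 First, 2,000 ERR cells per well were plated and held 6 h at 37 C/5% CO2. Next, compounds in DMSO were pinned in and left 18 h at 37 C. Finally, ONE-Glo was added and luminescence read after 30 min at room temperature.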

[20] = qHTS assay to identify small molecule agonists of the estrogen related receptor (ERR) signaling pathway from Tox21 library (AID 1224849; calls by dose curve; note: nearly all actives have a fitted effect of over 15% in size); conditions: ERR reporter cell line, ONE-Glo luciferase, 18 h; at 92.4 µM (top of the series)
Method in brief: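 Tox21 compounds tested for ERR agonism in an NTP reporter cell line: 18 h treatment at 37 C, then ONE-Glo luminescence.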
% is set by controls: 0 for no effect and ±100 for the full control effect.

CNC(=O)Oc1cccc(N=CN(C)C)c1
inactive: Potency [1] | Potency [2] | outcome [3] | Potency [4] | Potency [5] | Potency [6] | Potency [7] | Potency [8] | Potency [9] | Potency [10] | Potency [11] | max response [12] 7.04% | Potency [13] | Potency [14] | Potency [15] | Potency [16] | Potency [17] | outcome [18]

CC1(C)CC(=O)CC(C)(C)N1[O]
inactive: Potency [1] | Potency [2] | outcome [3] | Potency [4] | Potency [19] | activity change, positive = activation [20] -0.242% | Potency [5] | Potency [6] | Potency [8] | Potency [10] | Potency [11] | max response [12] 2.69% | Potency [13] | Potency [14] | Potency [15] | Potency [16] | outcome [18]

O=C(O)CCCOc1ccc(Cl)cc1Cl
inactive: Potency [1] | Potency [2] | outcome [3] | Potency [4] | Potency [5] | Potency [6] | Potency [7] | Potency [8] | Potency [9] | Potency [10] | Potency [11] | max response [12] 28.1% and -0.413% | Potency [13] | Potency [14] | Potency [15] | Potency [16] | Potency [17] | outcome [18]

O=C(Cl)OCCOCCOC(=O)Cl
inactive: Potency [1] | Potency [2] | outcome [3] | Potency [4] | Potency [19] | activity change, positive = activation [20] 1.12% | Potency [5] | Potency [6] | Potency [8] | Potency [9] | Potency [10] | Potency [11] | max response [12] 3.34% | Potency [13] | Potency [14] | Potency [15] | Potency [16] | Potency [17] | outcome [18]

CN(C)C(=O)Nc1cccc(OC(=O)NC(C)(C)C)c1
inactive: Potency [1] | Potency [2] | outcome [3] | Potency [4] | activity change, positive = activation [20] -15.7% | Potency [5] | Potency [6] | Potency [7] | Potency [8] | Potency [9] | Potency [10] | Potency [11] | max response [12] -14.3% | Potency [13] | Potency [14] | Potency [15] | Potency [16] | Potency [17] | outcome [18]

CCOP(=O)(SC(C)CC)N1CCSC1=O (centres undefined)
inactive: Potency [1] | Potency [2] | outcome [3] | Potency [4] | Potency [5] | Potency [6] | Potency [7] | Potency [8] | Potency [9] | Potency [10] | Potency [11] | max response [12] 15% | Potency [14] | Potency [15] | Potency [16] | Potency [17] | outcome [18]

N#CC(C#N)=C(C#N)C#N
inactive: Potency [1] | Potency [2] | outcome [3] | Potency [4] | Potency [19] | activity change, positive = activation [20] -1.38% | Potency [5] | Potency [6] | Potency [7] | Potency [8] | Potency [10] | Potency [11] | max response [12] 20.6% | Potency [13] | Potency [14] | Potency [15] | Potency [16] | outcome [18]

CCOP(=S)(S)OCC
inactive: Potency [1] | Potency [2] | outcome [3] | Potency [4] | Potency [19] | activity change, positive = activation [20] -3.44% | Potency [5] | Potency [6] | Potency [8] | Potency [9] | Potency [10] | Potency [11] | max response [12] 2.46% | Potency [13] | Potency [14] | Potency [15] | Potency [16] | Potency [17] | outcome [18]

CCCCCl
inactive: Potency [1] | Potency [2] | outcome [3] | Potency [4] | Potency [19] | activity change, positive = activation [20] -0.331% | Potency [5] | Potency [6] | Potency [7] | Potency [8] | Potency [10] | Potency [11] | max response [12] 1.53% | Potency [13] | Potency [14] | Potency [15] | Potency [16] | outcome [18]

ClCc1ccccc1Cl
inactive: Potency [1] | Potency [2] | outcome [3] | Potency [4] | Potency [19] | activity change, positive = activation [20] 8.41% | Potency [5] | Potency [6] | Potency [7] | Potency [8] | Potency [9] | Potency [10] | Potency [11] | max response [12] -3.09% | Potency [13] | Potency [14] | Potency [15] | Potency [16] | Potency [17] | outcome [18]

Clc1ccccc1
inactive: Potency [1] | Potency [2] | outcome [3] | Potency [4] | activity change, positive = activation [20] 5.28% | Potency [5] | Potency [6] | Potency [7] | Potency [8] | Potency [9] | Potency [10] | Potency [11] | max response [12] -1.5% | Potency [14] | Potency [15] | Potency [16] | Potency [17] | outcome [18]

COC(=O)C1(O)c2ccccc2-c2ccccc21
inactive: Potency [1] | Potency [2] | outcome [3] | Potency [4] | Potency [6] | Potency [8] | Potency [9] | Potency [10] | Potency [11] | max response [12] -22.2% | Potency [13] | Potency [14] | Potency [15] | Potency [16] | Potency [17] | outcome [18]

CCC(C)Cl (centres undefined)
inactive: Potency [1] | Potency [2] | outcome [3] | Potency [4] | Potency [6] | Potency [7] | Potency [8] | Potency [9] | Potency [10] | Potency [11] | max response [12] 9.33% | Potency [13] | Potency [14] | Potency [15] | Potency [16] | Potency [17] | outcome [18]
